Among the data in PubChem BioAssay are fold change, cell count and z-score values, retold here.

Several values for one entry are separate records, joined by “and”; a condition that tells them apart may be missing. Equal values may be shown once. Activity calls are given as the source filed them.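 The calls were made as follows, unless noted: active = compounds whose cell count with miR-34 switched on is under 0.7 times the count with it off; inactive = the rest.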

Test [1] in a line: sensitizers of A549 cells to miR-34 induction, primary screen, imaging, A549 dox-inducible miR-34, nuclei and caspase counts (AID 1347080). Also: test concentration not given here. As to conditions: A549 miR-34 inducible, Hoechst nuclei count, 48 h.
Test [2] is described as follows: survival rescue of mitochondrial mutant cells in low glucose, primary screen, MELAS cybrids, Rieske KO mouse fibroblasts, CellTiter-Glo (AID 1508586;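 active = mean z-score across replicates of 1.96 or higher in either the MELAS or the Rieske mutant cell line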;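 also: test concentration not given here; z relative to plate mean and SD of compound and empty wells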).
Test [3] is described as follows: viability rescue of complex I mutant cybrids, primary screen, cell-based, galactose medium, ATP luminescence (AID 1645843;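 active = z-score of at least 1.8 in each of two replicates, scored against plate mean and spread of sample wells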;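 also: positive z means more ATP and so rescue of galactose-driven cybrid death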). As to conditions: complex I mutant cybrid cells, 72 h, stronger effect = higher value.
Setting [4] is: stronger effect = lower value, cell number ratio, induced over uninduced.
Setting [5] is: measured here: relative caspase fold change +Dox/-Dox.
[6] abbreviates: measured here: total cells with miR-34 induction, stronger effect = lower value.
Where [7] appears, read: measured here: total cells without miR-34 induction.
The mark [8] stands for this setting: MELAS cybrid survival, CellTiter-Glo 48 h, stronger effect = higher value.
[9] abbreviates: Rieske KO mouse fibroblast survival, CellTiter-Glo 72 h.

Take `COc1ccc(C(=O)N2CCN(C(=O)c3ccc4sc(N)nc4c3)CC2)cc1`: the fold change in test [1] (setting [4]) was 0.916 (inactive); in test [1] (setting [5]), 0.875. The cell count turned out to be 9050 in test [1] (setting [6]) and 9880 in test [1] (setting [7]). Further, the z-score is -0.342 (inactive) in test [2] (setting [8]), -0.192 in test [2] (setting [9]) and -0.575 (inactive) in test [3].
With `CCc1ccc(CNC(=O)Nc2nc(C)n(C(C)C)n2)nc1`, the fold change in test [1] (setting [4]) was 0.86 (inactive); in test [1] (setting [5]), 1.49. Moreover, the figures for the cell count in test [1] (setting [6]) and in test [1] (setting [7]) were 7770 and 9030, respectively. Besides, the z-score in test [2] (setting [8]) was 0.0188 (inactive); in test [2] (setting [9]) it was 0.8; in test [3], -0.525 (inactive).
Regarding `CCCCS(=O)(=O)CCC(=O)O`, the fold change in test [1] (setting [4]) is 0.879 (inactive); in test [1] (setting [5]), 0.837. In addition, the cell count in test [1] (setting [6]) turned out to be 8330; in test [1] (setting [7]), 9470. Also, the z-score in test [2] (setting [8]) is -0.282 (inactive); in test [2] (setting [9]), -0.71; in test [3], -0.155 (inactive).
As to `CNC1CCC(c2ccc(Cl)c(Cl)c2)c2ccccc21` (stereo unspecified), the fold change in test [1] (setting [4]) was 0.897 (inactive) and 0.972 (inactive); in test [1] (setting [5]), 1.54 and 0.385. Moreover, the cell count was 3400 and 7100 in test [1] (setting [6]); 3800 and 7300 in test [1] (setting [7]). In addition, the z-score is -0.116 (inactive) in test [2] (setting [8]), -0.231 in test [2] (setting [9]) and -1.88 (inactive) in test [3].
As for `O=c1cc(-c2ccccc2)oc2ccccc12`, the fold change in test [1] (setting [4]) was 0.858 (inactive); in test [1] (setting [5]), 0.735. Further, the cell count in test [1] (setting [6]) worked out at 7170; in test [1] (setting [7]), 8370. Further, the z-score was 2.28 (active) in test [2] (setting [8]), 0.116 in test [2] (setting [9]) and 1.36 (inactive) in test [3].
`Cc1csc2ncnc(-c3cccc4ncccc34)c12`: the fold change is 0.896 (inactive) in test [1] (setting [4]) and 0.971 in test [1] (setting [5]). Further, the cell count was 7440 in test [1] (setting [6]) and 8300 in test [1] (setting [7]). Further, the z-score in test [2] (setting [8]) was 0.0854 (inactive); in test [2] (setting [9]) it was -0.504; in test [3], -0.49 (inactive).
With `O=C(Cn1nnc(-c2ccccc2)n1)Nc1ccnn1Cc1ccccc1`, the fold change was 0.843 (inactive) in test [1] (setting [4]) and 1.22 in test [1] (setting [5]). Moreover, the cell count in test [1] (setting [6]) turned out to be 7640; in test [1] (setting [7]) it was 9060. In addition, the z-score in test [2] (setting [8]) is -0.218 (inactive); in test [2] (setting [9]), -0.596; in test [3], 0.045 (inactive).
In the case of `O=C1CCNC(=O)N1`, the figures for the fold change in test [1] (setting [4]) and in test [1] (setting [5]) were 0.882 (inactive) and 0.303, respectively. The cell count in test [1] (setting [6]) was found to be 8710; in test [1] (setting [7]), 9870. Also, the z-score in test [2] (setting [8]) was 0.298 (inactive); in test [2] (setting [9]) it was 0.144; in test [3] it was 0.585 (inactive).
In the case of `CCOC(=O)c1c(C)nn(-c2ccc(OC)cc2)c1C`, the fold change is 0.895 (inactive) in test [1] (setting [4]) and 0.849 in test [1] (setting [5]). Also, the cell count was 7720 in test [1] (setting [6]) and 8620 in test [1] (setting [7]). The z-score in test [2] (setting [8]) is 0.662 (inactive); in test [2] (setting [9]), 0.769; in test [3] it was 0.595 (inactive).
As to `O=C1NCC(=O)N2CCCC12` (stereo unspecified), the fold change in test [1] (setting [4]) was 0.892 (inactive); in test [1] (setting [5]), 0.892. Further, the values for the cell count in test [1] (setting [6]) and in test [1] (setting [7]) were 8240 and 9240, respectively. For the same compound, the z-score in test [2] (setting [8]) is -0.237 (inactive); in test [2] (setting [9]), -0.595; in test [3], 0.315 (inactive).
In the case of `COc1ccc(CN2CCN(c3ncnc4sccc34)CC2=O)cc1`, the figures for the fold change in test [1] (setting [4]) and in test [1] (setting [5]) were 0.842 (inactive) and 1.22, respectively. The cell count turned out to be 5020 in test [1] (setting [6]) and 5960 in test [1] (setting [7]). Moreover, the figures for the z-score in test [2] (setting [8]), in test [2] (setting [9]) and in test [3] were -0.496 (inactive), -0.343 and 0.64 (inactive), respectively.
As to `COc1ccc2c(c1)CCN(C(=O)Nc1n[nH]c(-c3ccccc3F)n1)C2`, the fold change was 0.904 (inactive) in test [1] (setting [4]) and 0.695 in test [1] (setting [5]). Moreover, the cell count was 7710 in test [1] (setting [6]) and 8530 in test [1] (setting [7]). Also, the figures for the z-score in test [2] (setting [8]), in test [2] (setting [9]) and in test [3] were -0.521, 3.73 and 0.16 (inactive), respectively.
As to `Cc1ccc2c(-c3ncnc4scc(C)c34)cccc2n1`, the fold change was 0.882 (inactive) in test [1] (setting [4]) and 1.37 in test [1] (setting [5]). Besides, the cell count in test [1] (setting [6]) turned out to be 6650; in test [1] (setting [7]) it was 7540. Also, the z-score was -0.275 (inactive) in test [2] (setting [8]), -0.173 in test [2] (setting [9]) and 2.45 (inactive) in test [3].
Take `NC(=O)NC(CCC(=O)O)C(=O)O` (stereo unspecified): the figures for the fold change in test [1] (setting [4]) and in test [1] (setting [5]) were 0.857 (inactive) and 0.229, respectively. For the same compound, the cell count in test [1] (setting [6]) was 8940; in test [1] (setting [7]) it was 10400. For the same compound, the figures for the z-score in test [2] (setting [8]), in test [2] (setting [9]) and in test [3] were 0.385 (inactive), -0.000429 and 0.4 (inactive), respectively.
With `COc1cccc2ccc(-c3nnc4ccccn34)nc12`, the fold change is 0.871 (inactive) in test [1] (setting [4]) and 1.83 in test [1] (setting [5]). Moreover, the values for the cell count in test [1] (setting [6]) and in test [1] (setting [7]) were 7320 and 8400, respectively. In addition, the z-score was -0.646 (inactive) in test [2] (setting [8]), 0.957 in test [2] (setting [9]) and -0.595 (inactive) in test [3].
As to `NC(N)=NC(N)=Nc1cc(C(F)(F)F)ccc1Cl`, the fold change in test [1] (setting [4]) is 0.901 (inactive); in test [1] (setting [5]), 0.694. Further, the cell count in test [1] (setting [6]) came to 7310; in test [1] (setting [7]), 8110. Also, the z-score in test [2] (setting [8]) was 0.898 (inactive); in test [2] (setting [9]), -0.189; in test [3], -1.95 (inactive).
As for `Cn1cc(/C=C/C(=O)N2CCc3[nH]nc(-c4ccccc4F)c3C2)cn1`, the fold change in test [1] (setting [4]) is 0.865 (inactive); in test [1] (setting [5]), 2.04. Besides, the cell count in test [1] (setting [6]) was determined as 7720; in test [1] (setting [7]), 8920. Besides, the z-score in test [2] (setting [8]) is -0.472 (inactive); in test [2] (setting [9]) it was -0.29; in test [3] it was -0.48 (inactive).
`Cc1nn(C)cc1-c1ccnc(NCc2nc(Cc3ccccc3)no2)n1`: the fold change is 0.883 (inactive) in test [1] (setting [4]) and 1.22 in test [1] (setting [5]). Besides, the values for the cell count in test [1] (setting [6]) and in test [1] (setting [7]) were 8680 and 9840, respectively. For the same compound, the z-score in test [2] (setting [8]) was -0.288 (inactive); in test [2] (setting [9]) it was -0.167; in test [3], -0.52 (inactive).
In the case of `Cc1csc(CNC(=O)Cc2csc(-c3ccccc3)n2)n1`, the fold change is 0.931 (inactive) in test [1] (setting [4]) and 1.12 in test [1] (setting [5]). Also, the cell count in test [1] (setting [6]) came out at 8110; in test [1] (setting [7]), 8710. The z-score is 0.125 (inactive) in test [2] (setting [8]), 0.0782 in test [2] (setting [9]) and -0.44 (inactive) in test [3].
Consider `COc1ccc(CCC(=O)O)cc1OC`, for which the fold change in test [1] (setting [4]) is 0.922 (inactive); in test [1] (setting [5]), 0.518. Also, the cell count in test [1] (setting [6]) came out at 8510; in test [1] (setting [7]), 9240. The z-score in test [2] (setting [8]) is -0.767 (inactive); in test [2] (setting [9]), -0.44; in test [3], -0.02 (inactive).
Turning to `CC(C)n1cc(-c2cc(C(=O)N(C)Cc3ccncc3)c3cc(F)ccc3n2)cn1`, the fold change in test [1] (setting [4]) was 0.953 (inactive); in test [1] (setting [5]), 1.49. In addition, the figures for the cell count in test [1] (setting [6]) and in test [1] (setting [7]) were 7910 and 8290, respectively. Also, the z-score in test [2] (setting [8]) is -1.09 (inactive); in test [2] (setting [9]), 0.3; in test [3], -0.295 (inactive).
Turning to `O=c1ccn2c(n1)OC1C(O)C(CO)OC12` (stereo unspecified), the fold change is 0.869 (inactive) in test [1] (setting [4]) and 0.596 in test [1] (setting [5]). The cell count in test [1] (setting [6]) worked out at 8620; in test [1] (setting [7]), 9930. The z-score was 0.627 (inactive) in test [2] (setting [8]), -0.112 in test [2] (setting [9]) and 0.87 (inactive) in test [3].
Regarding `O=C(Cc1noc2ccccc12)NCCOc1cccnc1`, the fold change is 0.924 (inactive) in test [1] (setting [4]) and 1.95 in test [1] (setting [5]). In addition, the cell count is 9890 in test [1] (setting [6]) and 10700 in test [1] (setting [7]). The z-score in test [2] (setting [8]) is -0.132 (inactive); in test [2] (setting [9]) it was -0.425; in test [3], -0.56 (inactive).
